# Measurements: PubChem BioAssay AID743449 (Broad Institute, 2014)
# About 90 (0.9%) of roughly 9,900 compounds were called active. About 2% were inconclusive and are not listed. For the sample, actives were picked, then their nearest neighbours and some compounds at random. Unmarked numbers belong to inactive results.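 Rule for the calls: active = mean normalized replicate activity at least 50 and at least half of replicates each reaching 50; inconclusive = only one of the two criteria met; inactive = neither criterion met.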
# Assay: YAP1 pathway inhibitors via CTGF transcript, primary screen, DLD1 colon cancer cells, RT-qPCR, single point (AID 743449);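 note: 0% = neutral control wells and 100% = dasatinib control wells; higher means stronger suppression of CTGF expression like dasatinib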
# Details: DLD1 CTGF mRNA qPCR, 24 h; at 12.5 µM; stronger effect = higher value
row,SMILES,inhibition
1,O=C(CC1CC1)N1CC(=O)N2[C@H](C1)[C@@H](c1ccc(/C=C/c3ccccc3)cc1)[C@@H]2CO,16.9%
2,C[C@@H]1CN([C@H](C)CO)C(=O)c2cccc(NC(=O)c3nc4ccccc4s3)c2O[C@@H]1CN(C)C(=O)Nc1ccc2c(c1)OCO2,6.24%
3,C[C@H]1CN([C@@H](C)CO)C(=O)c2ccccc2-c2ccccc2CO[C@H]1CN(C)Cc1cccc2c1OCCCO2,24%
4,CN1c2ccc(Br)cc2[C@@H]2[C@@H](CCN2S(=O)(=O)c2ccccc2F)[C@@H]1CO,9.29%
5,C[C@@H](NC(=O)C[C@@H]1C[C@H]2c3cc(NS(=O)(=O)c4ccc(F)cc4)ccc3O[C@H]2[C@@H](CO)O1)c1ccccc1,-0.447%
6,CC(=O)N1CCCCN2[C@@H](CO)[C@H](c3ccc(-c4ccccc4)cc3)[C@@H]2C1,62% (active)
7,COc1ccc([C@@H]2C/C=C\C[C@@H](c3ccc4c(c3)OCO4)NC(=O)[C@H](c3ccccc3)CC(=O)N2)c(OC)c1,31%
8,COc1ccc(NC(=O)N(C)C[C@H]2Oc3c(NC(=O)CCCCCC(=O)Nc4ccccc4N)cccc3C(=O)N([C@@H](C)CO)C[C@@H]2C)cc1,30.8%
9,COc1ccccc1-c1ccc2c(c1)[C@H]1[C@H](CCN1S(=O)(=O)c1ccc(C)cc1)[C@@H](CO)N2,17.3%
10,CN1[C@H](C(=O)Nc2nccs2)[C@@H](CO)[C@@H]2Cn3c(ccc(-c4ccccc4F)c3=O)[C@@H]21,-2.79%
11,CC(=O)N1CCCCN2[C@H](CO)[C@H](c3ccc(-c4ccccc4)cc3)[C@H]2C1,9.46%
12,COC(=O)C[C@H]1CC[C@@H](N)[C@@H](CO)O1,15.9%
13,CCCN1C[C@H](C)[C@@H](OC)CN(C)C(=O)c2cc(NS(=O)(=O)c3ccccc3)ccc2OC[C@H]1C,2.69%
14,CCCC(=O)Nc1ccc2c(c1)C(=O)N(C)C[C@H](OC)[C@@H](C)CN(C(=O)c1ccccn1)[C@@H](C)CO2,25.7%
15,CC(C)(C)[S@](=O)N1Cc2cc(C(=O)NCc3ccccn3)nc(-c3cccc(-c4ccccc4F)c3)c2[C@@H]1CCO,53% (active)
16,C[C@H]1CN([C@@H](C)CO)C(=O)c2cccc(NC(=O)c3nc4ccccc4s3)c2O[C@@H]1CN(C)C(=O)Nc1ccc2c(c1)OCO2,78.9% (active)
17,COc1ccc(C(=O)N2C[C@H]3[C@@H](c4ccccc42)[C@@H](CO)N3Cc2ccccc2Cl)cc1,-11.9%
18,C[C@H](CO)N1C[C@H](C)[C@H](CN(C)Cc2ccccc2C(F)(F)F)OCc2ccccc2-c2ccccc2C1=O,26.5%
19,COc1ccc2c3c(n(C)c2c1)[C@H](CO)N(C)CC31CCN(C(=O)NC(C)C)CC1,18.6%
20,C[C@H]1CN([C@@H](C)CO)C(=O)c2ccccc2-c2ccccc2CO[C@H]1CN(C)Cc1ccc(Oc2ccccc2)cc1,47.8%
21,COc1ccc(S(=O)(=O)Nc2ccc3c(c2)C(=O)N([C@@H](C)CO)C[C@@H](C)[C@@H](CN(C)Cc2ccc(C(F)(F)F)cc2)OCCCC[C@H](C)O3)cc1,-37.9%

row,SMILES,inhibition
1,CC(C)[C@H]1CC=CC[C@@H](C)Oc2ccccc2C(=O)N(C)[C@H](C(C)C)C(=O)N1 (mixture of isomers),34.9%
2,CCCC(=O)Nc1ccc2c(c1)C(=O)N(C)[C@H]1CC[C@@H](CC(=O)N3CCCCC3)O[C@@H]1CO2,-2.53%
3,COc1ccc([C@H]2C/C=C\C[C@H](c3ccc4c(c3)OCO4)NC(=O)[C@H](c3ccccc3)CC(=O)N2)c(OC)c1,-62.1%
4,CCCN1C[C@@H](C)[C@H](OC)CN(C)C(=O)c2cc(NS(=O)(=O)c3ccccc3)ccc2OC[C@@H]1C,-22.6%
5,C[C@@H]1CN([C@@H](C)CO)C(=O)c2ccccc2-c2ccccc2CO[C@H]1CN(C)C(=O)Nc1ccc(-c2ccccc2)cc1,73.6% (active)
6,CCC(=O)N1CC2(C1)[C@H](c1ccc(-c3ccc(F)cc3)cc1)[C@H](CO)N2C(C)=O,5.26%
7,CCN1[C@@H]2c3ccc(C4=CCCC4)c(=O)n3C[C@@H]2[C@@H](CO)[C@@H]1C(=O)NC1Cc2ccccc2C1,-18.3%
8,COc1ccc(S(=O)(=O)N(C)C[C@H]2Oc3ccc(NC(=O)Nc4ccc(C(F)(F)F)cc4)cc3C(=O)N([C@@H](C)CO)C[C@@H]2C)cc1,-95.1%
9,CO[C@@H](CN(C)S(=O)(=O)c1ccc(C)cc1)[C@H](C)CN([C@H](C)CO)S(=O)(=O)c1cccc(Cl)c1,93.3% (active)
10,O=C(c1cccc(F)c1)N1CCCCN2[C@H](CO)[C@H](c3ccc(C#CC4(O)CCCC4)cc3)[C@H]2C1,11.6%
11,C[C@H](CO)N1C[C@H](C)[C@@H](CN(C)Cc2ccc(Oc3ccccc3)cc2)OCc2ccccc2-c2ccccc2C1=O,-10.6%
12,C[C@@H]1CN([C@H](C)CO)C(=O)c2cccc(NC(=O)c3nc4ccccc4s3)c2O[C@H]1CN(C)C(=O)Nc1ccc2c(c1)OCO2,73% (active)
13,COc1ccccc1C#Cc1ccc([C@@H]2[C@H]3CN(C(=O)C4CCC4)CCCCN3[C@H]2CO)cc1,14.7%
14,C[C@@H]1CN([C@@H](C)CO)C(=O)c2ccccc2-c2ccccc2CO[C@H]1CN(C)C(=O)Nc1cccc(C(F)(F)F)c1,64.7% (active)
15,Cc1ccc(S(=O)(=O)N2CC[C@@H]3[C@H](CO)Nc4ccc(-c5cccc(C(=O)N(C)C)c5)cc4[C@@H]32)cc1,-15%
16,C[C@@H]1CC=CC[C@H](c2ccc(F)cc2)NC(=O)[C@@H](Cc2ccccc2)N(C)C(=O)c2ccccc2O1 (mixture of isomers),60.2% (active)
17,C/C=C/c1ccc([C@H]2[C@@H](CNC(=O)CC3CC3)N(C(=O)CC)[C@H]2CO)cc1,-13.1%
18,O=C([C@@H]1[C@@H](CO)[C@@H]2Cn3c(ccc(-c4ccc(F)cc4)c3=O)[C@@H]2N1Cc1cocn1)N1CCCCC1,-1.91%
19,C[C@H](O)C#Cc1ccc([C@H]2[C@@H](CO)N3CCCCN(C(=O)c4ccc5c(c4)OCO5)C[C@@H]23)cc1,53.3% (active)
20,C[C@H](O)C#Cc1ccc([C@@H]2[C@@H](CO)N3CCCCN(C(=O)c4ccc5c(c4)OCO5)C[C@H]23)cc1,-21.5%
